# Screening data deposited in PubChem BioAssay by several laboratories.
# Most compounds without a hit are left out; they make up all but 1.6% or so of the library.
# MLLE-PAM2 inh = blocks PAM2 peptide binding to the PABP1 MLLE domain. P11940. GST-MLLE / FITC-PAM2 fluorescence polarization. inhibition, % at 20 µM. 0.36% of 360,000 active. AID 588489; in the data active means inhibition above about 35%, passing the limit was not always enough;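 further: plate controls were DMSO wells with GST-MLLE for no effect and wells lacking GST-MLLE protein for full effect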
# PERK inh = inhibitors of human PERK kinase; CHO PERK-DD fusion, SEAP luminescence translation reporter; inhibition, % at 5.6 µM; 0.17% of 220,000 active;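 active means inhibition above the mean inhibition of all tested compounds plus 3 SD, set separately per screening campaign, cut at about 2.9% in these data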;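 further: PERK kinase domain activated by AP20187 dimerizer at 100 nM; 0% = DMSO with dimerizer and 100% = rapamycin at 8.4 µM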
# eIF4E-4G inh = eIF4E/eIF4G interaction inhibition in translation initiation | AID 782 | inhibition, % at 21.7 µM | TR-FRET eIF4E-eIF4GI(517-606) binding, 2 h | 0.37% of 220,000 active;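 active means inhibition above about 30%, limit read from the data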;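 further: 0% = full FRET control wells and 100% = background wells lacking eIF4GI fragment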
# PABP polyA inh = blocks human PABP binding to poly(A) RNA | P11940 | fluorescence polarization | inhibition, % at 35 µM | 1% of 290,000 active | AID 2014;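 further: calls also rest on retests at 20 µM and on dose response follow-up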
# eIF4H FP inh = inhibitors of RNA binding by human eIF4H; inhibition, % at 35 µM; Q15056; eIF4H fluorescence polarization binding assay; AID 2012; 0.94% of 290,000 active;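 further: calls also rest on retests at 20 µM and on dose response follow-up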
# Numbers without * were called inactive; i = inactive; u = inconclusive; x = no result given; + = active, no number; ! = a repeat was not active; [ ] = remark or other dose. Unless noted, how the calls were made is not given here.
SMILES,MLLE-PAM2 inh,PERK inh,eIF4E-4G inh,PABP polyA inh,eIF4H FP inh
O=C1NC(c2ccc3c(c2)OCO3)Oc2ccccc21 (stereo not drawn),6,0,37*[fluorescence artefact?],7,1
Cc1ccccc1Cn1ccc(NC(=O)c2cc3ncc(Br)cn3n2)n1,-2,1,14,-11,53*
Cc1ccc(OCC(=O)NC(=S)Nc2cccc(NC(=O)c3ccc(Cl)cc3Cl)c2)cc1,16,1,-3,-12,5
Cc1ccc(S(=O)(=O)N2CCCCC2)cc1NC(=O)COC(=O)c1ccc2c(c1)OCO2,-3,1,-1,61,2.0*
CCN(Cc1ccncc1)C(=S)Nc1c(C)cccc1C,2,1,6,-8,-4
C=CCSc1nc(-c2ccc(OC)cc2)c(C#N)c(=O)n1CC=C,-12,0,89*,1,2
CCOC(=O)c1nn(-c2ccc(Cl)cc2)c2nc(Nc3ccccc3)cc(=O)n12,-6,-1,9,-1,-7
O=C(CSc1nc2c(c(=O)n1-c1ccc(F)cc1)SCC2)NCc1ccco1,45*,-1,-1,8,2
COc1ccc(CP(=O)(c2ccccc2)c2ccccc2)cc1,1,x,x,1,-1
COc1ccc(C2CC(=O)Oc3c(C(CCN4CCCCC4)c4ccc(N(C)C)cc4)c(OC)cc(OC)c32)cc1 (stereo not drawn),-1,x,-2,3,6
Cc1cccc(N(CC(=O)NC2CCCCC2)C(=O)CCC(=O)Nc2nccs2)c1,0,x,x,-5,-9
Cc1cc(C(=O)O)ccc1-n1c(C)ccc1C,x,3.3*,7,x,x
CCCCOC(=O)C1=C(C)NC(=O)NC1c1cccc([N+](=O)[O-])c1 (stereo not drawn),-14,x,x,3,38
Cc1cc(C)n2nc(C(F)(F)F)c(-c3ccccc3)c2n1,13,1,4,-2,0
O=C(NCc1ccccn1)Nc1ccccc1,-4,1,-3,-2,2
CN1CCCN(C2C3CC4CC(C3)CC2C4)CC1 (stereo not drawn),5,0,-5,9,5
CC(O)c1n(C)c(Cl)c[n+]1C (stereo not drawn),-120,1,-7,65*,0
Cn1cccc1/C=C1\CCC/C(=C\c2cccn2C)C1=O,i,0,1,61*,52*
O=C(NC12CC3CC(CC(C3)C1)C2)c1ccccc1O,-7,1,12,-7,14
Cc1nc2ncccn2c1-c1csc(NCc2ccco2)n1,25,0,1,15*,73
COCCNC(=S)N(c1ccccc1)C(C)C,-13,0,-1,70,2.5*
C=C(C)CN1C(=O)c2ccccc2C1=O,-3,1,-8,2.9*,57
O=C(CSc1nnc(-c2ccco2)o1)c1ccc([N+](=O)[O-])cc1,-88,1,93*,1,-8
Cc1onc(-c2c(F)cccc2Cl)c1C(=O)NC(=S)NC1CCSC1=O (stereo not drawn),44*,0,5,-8,-1
COc1ccc(NC(=O)c2cc(C3CCCCN3C(=O)OCC(C)C)on2)c(C)c1 (stereo not drawn),10,x,x,x,x
SMILES,MLLE-PAM2 inh,PERK inh,eIF4E-4G inh,PABP polyA inh,eIF4H FP inh
NC(=S)n1[nH]c(-c2ccc([N+](=O)[O-])cc2)c(N=Nc2cccc([N+](=O)[O-])c2)c1=O,42*,0,13,x,x
CC(C)(C)c1cc(C(=O)NNc2cc(C(F)(F)F)ccc2Cl)n(Cc2ccccc2)n1,-25,-1,5,31,52*
Cc1cc(C)c(OCC(=O)Nc2cc(C(=O)O)cc(C(=O)O)c2)cc1C,8,2,-1,-52,2
O=C(COC(=O)c1cc(S(=O)(=O)N2CCc3ccccc3C2)ccc1Cl)NCc1ccco1,-6,-1,-3,6,8
CCN(CC)CCNC(=O)c1ccc(NC(=O)c2cccc(S(=O)(=O)N3c4ccccc4CC3C)c2)cc1 (stereo not drawn),2,x,x,13,0
Cn1c(=O)n(C)c2cc(S(=O)(=O)N3CCCCC3)ccc21,5,x,x,7,-10
O=C(COC(=O)c1cnccn1)NC1CCCc2ccccc21 (stereo not drawn),-3,x,x,x,x
O=C1Nc2ccccc2/C1=C/c1ccc([N+](=O)[O-])cc1,14,x,x,0,2
c1ccc(C2Nc3cccc4cccc(c34)N2)cc1,13,x,x,62*,86*
Oc1ccc(Cl)cc1C1=NNC(c2cc(Br)cc3c2OCOC3)C1 (stereo not drawn),-21,0,-2,-10,-9
COc1ccccc1C(=O)NCCC(=O)NNC(=O)C1COc2ccccc2O1 (stereo not drawn),11,x,x,x,x
COc1ccc(-n2nc3cc(C)c(NC(=O)C(C)C)cc3n2)cc1,x,1,5,-2,-1
CCc1ccc(C(CC(=O)c2ccc(Cl)cc2)C(=O)O)cc1 (stereo not drawn),6,1,-3,1,-2
Nc1c(C(=O)N2CCOCC2)sc2nc(N3CCOCC3)c3c(c12)CCCC3,15,2,-4,3,-6
O=C1CC(c2ccccc2)Oc2cc(O)cc(O)c21 (stereo not drawn),-2,x,96*,6,-2
CCC[C@H]1CN(c2ccccc2)C(=O)[C@@H]1CC(=O)Nc1ccccc1,9,x,x,x,x
Cc1ccccc1Cn1nnc(-c2cccc(C(=O)O)c2)n1,6,0,-7,10,-6
CC(C)C1=C2CCCCC2NC(=O)N1 (stereo not drawn),62*,1,-9,19,0
c1ccc(Cn2ccc(-c3cnc(-c4ccccc4)s3)n2)cc1,-6,-1,-1,-10,93*
CCCSc1nnc(NC(=O)CSc2sc3c(O)cc(=O)[nH]c3c2C#N)s1,17,x,x,46*,72*
COC(=O)c1sc(=S)sc1C(=O)OC,52*,1,7,2,8
COc1ccc(NC(=O)C2CC(c3cccc(Br)c3)=NO2)cc1OC (stereo not drawn),13,x,x,19,1
Cc1ccc(C(=O)N2CCN(S(=O)(=O)c3ccccc3[N+](=O)[O-])C2)cc1,-3,0,0,1,-6
CCCCC[C@H](O)/C=C/[C@@H]1[C@@H](C/C=C\CCCC(=O)OC)[C@@H](O)C[C@H]1O,-4,1,88*,-6,-18
CSc1cccc(NC(=S)N(Cc2ccc(C)cc2)Cc2cccnc2)c1,-16,0,87*,-20,0
SMILES,MLLE-PAM2 inh,PERK inh,eIF4E-4G inh,PABP polyA inh,eIF4H FP inh
O=C1CN(C(=O)c2cccs2)c2ccccc2N1,-8,0,47*,-11,1
CCC1(C2=CCCCC2)C(=O)NC(=O)N=C1N (stereo not drawn),-2,x,x,x,x
CCN(CC)c1ccc(N=Cc2c(C)[nH]c3ccccc23)cc1,-15,1,32*[fluorescence artefact?],2,9
Cc1cc(=O)[nH]c(N/N=C/c2c(C)nn(-c3ccccc3)c2Cl)n1,1,0,-20,6,-11
CCOC(=O)C1CCCN(C(=O)c2ccc(Cn3c(=S)[nH]c4cc(C(=O)OC)ccc4c3=O)cc2)C1 (stereo not drawn),-86,0,0,-6,5
Cc1ccc(NC(=O)c2c3c(nc4ccccc24)CCC3)cc1,-40,0,-6,-8,0
CC(/C=N\NC(=O)CN1CCN(Cc2ccccc2)CC1)=C\c1ccco1,11,-1,8,+,u
